Sampled rows, rich in hits. Any-hit rate of the full collection: about 4%.
GDH-TPI counter-1: counter-screen for M. tuberculosis FBA inhibitors: GDH-TPI coupled enzymes; GDH-TPI coupled enzyme counterscreen, NADH absorbance; inhibition, % at 4.8 µM; hit rate 1.2% among 360,000
MazEF act: activators of E. coli MazEF toxin-antitoxin RNase; P0AE70; hit rate 0.32% among 350,000; activation, % at 20 µM; FAM/BHQ RNA-DNA oligo cleavage fluorescence, 5 h; in the data active = activation above about 50%
Target sequence (P0AE70 whole entry, looked up): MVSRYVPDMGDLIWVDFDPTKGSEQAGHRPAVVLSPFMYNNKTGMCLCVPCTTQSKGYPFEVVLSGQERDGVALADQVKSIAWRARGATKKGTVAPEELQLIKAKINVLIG
Mtb bLac sens: beta-lactam sensitization of Mtb H37Rv; AID 434955; hit rate 0.27% among 330,000; inhibition, % at 25 µM; M. tuberculosis H37Rv growth with meropenem, percent inhibition; call rule not given here;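 also: growth measured after seven days incubation then overnight dye step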
FBA Mtb inh: Mtb fructose-bisphosphate aldolase inhibition; P9WQA3; inhibition, % at 1 µM; hit rate 2.3% among 360,000; purified M. tuberculosis FBA, fluorescence read-out; in the data active = inhibition above about 27%
Target sequence (P9WQA3 whole entry, looked up): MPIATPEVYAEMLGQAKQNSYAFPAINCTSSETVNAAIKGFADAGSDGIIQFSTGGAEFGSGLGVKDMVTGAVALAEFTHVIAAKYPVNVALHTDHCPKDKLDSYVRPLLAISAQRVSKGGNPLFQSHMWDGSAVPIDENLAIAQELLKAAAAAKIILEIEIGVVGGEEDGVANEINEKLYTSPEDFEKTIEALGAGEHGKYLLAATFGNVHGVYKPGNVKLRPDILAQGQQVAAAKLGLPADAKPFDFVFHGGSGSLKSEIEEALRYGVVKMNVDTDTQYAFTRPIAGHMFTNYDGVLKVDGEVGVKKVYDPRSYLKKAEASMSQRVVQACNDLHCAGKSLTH
CCHF vOTU inh: CCHFV vOTU protease inhibition; Pep-AMC fluorescence; inhibition, % at 11.5 µM; hit rate 0.55% among 370,000
Mtb FBA inh conf: confirmation of M. tuberculosis fructose-bisphosphate aldolase inhibitors; shares compounds with FBA Mtb inh; purified M. tuberculosis FBA, fluorescence read-out; inhibition, % at 1 µM; hit rate 78% among 5,600; in the data active = inhibition above about 27%
GDH-TPI counter-2: inhibits GDH-TPI coupling enzymes, flagging Mtb FBA hits | shares compounds with FBA Mtb inh | AID 652141 | GDH-TPI coupled enzyme counterscreen, fluorescence | inhibition, % at 1 µM | hit rate 81% among 5,600; in the data active = inhibition above about 10%
Hits are given with their value; – = inactive; ? = inconclusive; · = no result given; + = active, no number. Rule as the data show it, unless noted: active = inhibition above about 30%; inactive = the rest.

SMILES	GDH-TPI counter-1	MazEF act	Mtb bLac sens	FBA Mtb inh	CCHF vOTU inh	Mtb FBA inh conf	GDH-TPI counter-2
CC1CC(C)CN(c2oc(-c3ccco3)nc2C#N)C1 (stereo not given)	–	–	–	91	–	–	–
Cc1ccc2nc(-c3ccc(C#N)cc3)c(Cc3ccccn3)n2c1	·	·	·	61	–	146	94
CC(=O)c1ccc(NC(=O)COC(=O)C2C3CC4OC(=O)C2C4C3)cc1 (stereo not given)	–	–	–	–	–	·	·
COC(=O)c1ccc2nc(-c3ccc(OC)c(OC)c3)c(Cc3ccsc3)n2c1	·	·	·	–	–	·	·
Cc1ccc(Oc2ccc(OCC(=O)NC(C)C(=O)O)cc2)cc1 (stereo not given)	–	–	–	–	–	·	·
N#Cc1c(N)nc2c(c1-c1ccccc1)CCC2	–	–	–	61	–	119	91
COC(=O)c1cc2c(c3c4cc(F)ccc4n(S(=O)(=O)c4cccc(C)c4)c13)C(=O)N(Cc1ccc(C(F)(F)F)cc1)C2	·	·	·	·	–	·	·
COC(=O)c1cccc(Cn2ccc3ccc(-c4ccc5ccn(C(=O)c6ccccc6OC)c5c4)cc32)c1	·	·	·	·	–	·	·
O=C1OC(Nc2ncccn2)c2ccccc21 (stereo not given)	–	–	?	–	–	·	·
CCN1CCN(CCCNC(=O)c2cc3c(=O)[nH]c4ccccc4c3s2)CC1	–	–	–	89.0	–	–	–
C[C@H]1C2CC(OC(=O)Nc3cccc(C(F)(F)F)c3)C(C2)[C@H]2CCCCN21 (stereo not given in full)	·	·	·	·	–	·	·
COc1ccc2cc(C(N)=O)c(=Nc3ccc(C)cc3)oc2c1	–	–	–	35	–	·	+
COCCn1nc2cc(C(=O)NCC34CC5CC(CC(C5)C3)C4)ccc2c1OC	–	–	–	43	–	+	+
Clc1cccc(Cc2c(-c3ccco3)nc3c4ccccc4ccn23)c1	·	·	·	·	–	·	·
COc1ccc(Cn2c(NC(=O)c3ccccc3)nc(Cc3ccccc3)c2Cc2ccccc2)c(OC)c1	·	·	·	·	–	·	·
Cc1nc(N)ncc1-c1ccc2c(c1)OCO2	–	–	–	–	–	·	·
CCC(CO)Nc1cccc2c1S(=O)(=O)N(Cc1cn(Cc3ccc(F)cc3)nn1)Cc1ccccc1O2 (stereo not given)	·	·	·	·	–	·	·
COc1ccc(C(O)c2ncc(-c3ccccc3OC)[nH]2)cc1F (stereo not given)	–	·	·	–	–	·	·
C=CCN1C(=O)NC(=O)/C(=C/c2c(CCN(C)C(=O)c3ccccc3)cc3c(c2OC)OCO3)C1=O	–	–	–	–	–	·	·
C=C(C)CNC(=S)N/N=C/c1ccc(N2CCOCC2)cc1	42	–	–	53	–	53	52
O=C(CCc1ccccc1-c1ccccc1CCNC(=O)COCc1ccccc1)NCc1ccccc1	·	·	·	·	–	·	·
Cc1cc(F)ccc1C(O)c1ncc(-c2ccc3ccccc3c2)[nH]1 (stereo not given)	–	·	·	–	–	·	·
CCN(Cc1ccccc1)c1ccc(/C=N/N=C(N)N)cc1	–	–	–	–	–	·	·
COc1ccc2c(c1)nc(-c1cccc(Br)c1)c(=O)n2C(c1ccccn1)c1nc2ccccc2[nH]1 (stereo not given)	·	·	·	52.8	–	67.6	47.5
CCCCCCCCN1C(=O)[C@@H](CC(=O)N2CCSCC2)C[C@@]2(C(=O)OC)C1=C[C@H](C(C)C)O[C@@H]2C1CC1	·	·	·	·	–	·	·
SMILES	GDH-TPI counter-1	MazEF act	Mtb bLac sens	FBA Mtb inh	CCHF vOTU inh	Mtb FBA inh conf	GDH-TPI counter-2
CCC(C)CNC(=O)CN1C(=O)C2CCCCN2C(=O)c2ccccc21 (stereo not given)	·	·	·	·	–	·	·
COc1ccc(-c2nc3ccc(C)cn3c2NCc2ccccc2)cc1SC1CCCCC1	–	–	–	–	·	·	·
Cc1c(NC(=S)N/N=C/c2ccc(N(C)C)cc2)c(=O)n(-c2ccccc2)n1C	33	–	–	33	–	116	88
COCCNC(=S)N(CCO)Cc1cc2cc3c(cc2[nH]c1=O)OCO3	–	–	–	30.8	–	121.9	91.9
Cc1ccc(C)c(-n2c3nc(=O)n(C)c(=O)c-3cc3ccccc32)c1	–	–	–	100.3	–	+	+
CCCCn1c(=O)[nH]c(=O)c2c(C(=O)OCC)cc(-c3ccc(OC(F)F)cc3)nc21	–	–	–	–	–	·	·
N#C/C(=C\c1ccc(Cl)cc1Cl)c1n[nH]c(Cn2cncn2)n1	–	–	–	36	–	+	165
COC(=O)c1cc2c(ccn2-c2ccc(F)cc2)n1CC(=O)N1CCN(C(=O)c2ccco2)CC1	–	–	–	29	–	+	197
N#Cc1c(C#N)c(-c2ccccc2)n(-c2ccccc2)c1N	–	–	–	–	–	·	·
CC(=O)N1CCC2(CC1)CC(=O)c1cc(OCC(=O)NCc3ccc(C)cc3)ccc1O2	–	–	–	51.0	–	–	–
Cc1ccc(NS(=O)(=O)c2ccc(-c3cnc(C4CC4)o3)cc2)cc1	–	–	–	–	–	·	·
COc1ccc2[nH]c3c(=O)n(N)c(C)nc3c2c1	–	–	–	106.0	–	157.2	136.9
CC[C@]12c3[nH]c4ccccc4c3CCN1C(=O)C(CC(=O)NCCc1ccccn1)C[C@@H]2C(=O)N1CCN(C(=O)C2CC2)CC1 (stereo not given in full)	–	–	–	–	–	·	·
CCN(CC)CCN(Cc1cc2cc3c(cc2[nH]c1=O)OCO3)C(=S)NCCCOC	–	–	–	39.2	–	96.8	80.5
Cc1ccc(-c2cn3c(=O)cc(C)[nH]c3n2)cc1	–	–	–	53	–	55	75
O=C(Nc1ncc2c(n1)-c1ccccc1CC2)c1ccccc1	–	–	–	–	–	·	·
COc1ccc(-c2cc(C(F)(F)F)nc(SCC(=O)NCCCN3CCOCC3)n2)cc1	–	–	–	34	–	111	84
CC(C)OC(=O)c1cc2c(ccn2-c2ccc(F)cc2)n1CC(=O)N1CCN(C(=O)c2ccco2)CC1	–	–	–	36	–	+	+
CCN=C1NC(c2ccc(Cl)cc2)C(C(=O)OC)=C(C)N1Cc1cccc(C(F)(F)F)c1 (stereo not given)	·	·	·	·	–	·	·
COC(=O)CC[C@@H](/C=C/C(=O)OC(C)(C)C)Sc1ccc(C(C)(C)C)cc1	·	·	·	·	–	·	·
COC(=O)[C@]12C[C@H](CC(=O)NCc3ccc(C)o3)C(=O)N(Cc3cccc4ccccc34)C1=C[C@H](COCc1ccccc1)O[C@@H]2C	·	·	·	·	–	·	·
Cn1cc(CCOCc2ccccn2)c2ccccc21	·	·	·	·	–	·	·
COCCNC(=O)/C(C#N)=C/c1c(N2CCCCCC2)nc2ccccn2c1=O	–	–	?	87	–	45	47
CCc1c(C)c(C#N)c2[nH]c3ccccc3n2c1=S	–	–	–	30	–	64	60
COc1ccc2c(c1)cc(C(=O)N[C@@H](CCSC)C(=O)N1CCC[C@H]1C(=O)O)n2C	–	–	–	111	–	–	–
CCN1CCCC1CNC(=O)c1cc2cc(F)ccc2[nH]1 (stereo not given)	–	–	–	30	–	+	+
COc1ccc(CC(N)c2csc(Nc3ccc(C(=O)c4ccccc4)cc3)n2)cc1 (stereo not given)	–	·	·	–	–	·	·
O=C(O)c1ccc(-n2cc(-c3cc4ccccc4oc3=O)[nH]c2=S)cc1	–	–	·	32	–	139	99

Source: PubChem (several laboratories)
